The panel holds about 83,000 compounds, 20% with a hit somewhere; the sample as a whole holds those more often.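 Activity criterion: percent growth below 10, measured after cells in 96-well plates were exposed to a single compound concentration for 48 hours.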 The source made the active and inactive calls.
tested on: SW-620 colon; assay: NCI-60 one-dose screen, 48 h (100 = growth as untreated, 0 = no growth, -100 = all killed); details: 10 µM
Description: Growth inhibition of the SW-620 human tumor cell line is measured as a screen for anti-cancer activity. Cells are grown in 96 well plates and exposed to the test compound for 48 hours. Compounds are tested at a single concentration, which is 10^-5 M for most compounds. The reported endpoint is percent growth (GI% or GIPRCNT), where numbers from 0 - 100% represent growth inhibition, and numbers from -100% - 0 represent cell death. For example, a value of 40 represents 60% growth inhibition. A value of 0 means no net growth occurred over the course of the experiment. A value of -40 indicates 40% of cells at the beginning of the experiment died by the end of the experiment. A value of -100 means all cells are dead at the end of the experiment.
NCI-60 Human Tumor Cell Lines Screen was performed using the standard one-dose NCI protocol, which is described in more detail at https://dtp.cancer.gov/discovery_development/nci-60/default.htm.
Compounds with GIPRCNT values below 10 were considered active. Activity score was based on GIPRCNT using the following formula: […]
Score is 0 for GIPRCNT values of 100 or above, 50 for GIPRCNT values of 0, and 100 for GIPRCNT values of -100.

Structure (SMILES) | growth
CN1CCN(c2ccc(Nc3nc(NCCCNC(=O)c4ccc(F)cc4)c4sccc4n3)cc2)CC1 | 58.3% (inactive)
O=C(CSc1nnc(-c2c[nH]c3ccccc23)n1-c1ccccc1)Nc1ccc(C(=O)/C=C/c2ccc(Br)cc2)cc1 | 97.6% (inactive)
O=C(CSc1ccc(-c2ccc(Cl)cc2)nn1)Nc1ccc(Cl)c(C(F)(F)F)c1 | 36% (inactive)
Brc1ccc(/C=C/c2n(Cc3ccc4ccccc4c3)c3ccccc3[n+]2Cc2ccc3ccccc3c2)cc1 | -73.9% (active)
CCN(CC)CCOc1ccc(C(=C(C)c2ccccc2)c2ccc(OCCN(CC)CC)cc2)cc1 | -4.84% (active)
CCN1CCN(c2ccc(NC(=O)Nc3ccc(-c4cc(C(=O)NC(C)C)c5ncccc5n4)cc3)cc2C(F)(F)F)CC1 | -69.8% (active)
Cc1ccc(NC(=O)NCn2c(=O)[nH]c3ccccc3c2=O)cc1 | 78.5% (inactive)
O=C(Nc1ccc(Cl)c(C(F)(F)F)c1)c1cncc(C#Cc2cnc3ccc(N4CCOCC4)nn23)c1 | 19.4% (inactive)
CCCn1c(O)c(N=Nc2nc(-c3cc4ccccc4oc3=O)cs2)c2cc(Br)ccc21 | 106% (inactive)
C=C1CCC2C3(C)COC(c4c(F)cccc4F)OC3CCC2(C)C1CC(O)C1=CCOC1=O (stereo not given) | 3.41% (active)
CC(=O)Nc1ccc(-n2cnc3cc(-c4ccc(NS(C)(=O)=O)cc4)ccc32)cc1 | 71.5% (inactive)
O=C1Nc2cc(Cl)ccc2/C1=C/c1ccc(OCc2ccc(Br)cc2F)cc1 | -56% (active)
O=C(Nc1cc(Cl)cc(Cl)c1)Nc1cc(Cl)cc(Cl)c1 | -42.3% (active)
COc1ccc(-c2ccc(/C=N/NC(=O)c3[nH]c4ccc(Br)cc4c3-c3ccccc3)s2)cc1 | 44.8% (inactive)
COc1ccc2c3nc4cc(C)c(C)cc4nc3n(CCN(C)C)c2c1 | -51.6% (active)
CC(C)C(=O)Nc1ccc(C(=O)NC(=S)Nc2ccc(C(=O)O)cc2)cc1 | 107% (inactive)
Cc1ccc(CSc2nc(Cl)c(C#N)c(-c3ccc(F)cc3)n2)cc1 | 62.8% (inactive)
CN(C(=O)c1ccc(C(C)(C)C)cc1)c1sc2c(c1C#N)CCC(=O)C2 | -42.3% (active)
C/C(=N\NC(N)=S)c1ccc(Nc2nc(SC(C)C)nc(-c3ccccc3)c2C#N)cc1 | 85.8% (inactive)
COc1cc2c3c(n(CCCN4CCOCC4)c(=O)c2cc1OC)-c1nc2c(cc1C3=O)OCO2 | 22.2% (inactive)

Structure (SMILES) | growth
O=C(CSc1nnc(-c2c[nH]c3ccccc23)n1-c1ccccc1)Nc1ccc(C(=O)/C=C/c2cccc([N+](=O)[O-])c2)cc1 | 101% (inactive)
COc1cc(/C=C/C(=O)c2ccc(S(=O)(=O)NCCNc3nc(Nc4ccc(F)cc4)nc(N(C)C)n3)cc2)cc(OC)c1OC | 1.12% (active)
O=C(Nc1ccc(I)cc1F)c1cc(-c2ccc(F)cc2F)ccc1O | 10.1% (inactive)
COc1ccc(-c2ccc(SCC(=O)Nc3ccc(C#N)cc3)nn2)cc1 | 102% (inactive)
Cc1ccc2nc(COc3ccc(C(=O)NNC(=S)NCCc4ccccc4)cc3)[nH]c2c1 | 96.3% (inactive)
Cc1ccc(-c2nc3ccc(C(=O)N=Nc4c(O)[nH]c5ccc(Cl)cc45)cc3[nH]2)cc1 | -34% (active)
O=C1CCC(N2Cc3cc(NC(=O)COc4ccccc4)ccc3C2=O)C(=O)N1 (stereo not given) | 55.2% (inactive)
O=c1[nH][nH]c(Nc2ccccc2)c1N=Nc1ccc(F)cc1 | 109% (inactive)
[2H]C([2H])([2H])Oc1ccc2ncc(C#Cc3cncc(C(=O)Nc4ccc(CN5CCN(C)CC5)c(C(F)(F)F)c4)c3)n2n1 | -67.8% (active)
Cc1ccc(C(C)C)cc1NC(=O)c1ccccc1O | 62.8% (inactive)
O=C(Cc1ccc2c(c1)CN(C1CCC(=O)NC1=O)C2=O)NCCc1ccccc1 (stereo not given) | 10.6% (inactive)
O=C(c1ccc(O)cc1)C1[C@H](c2ccccc2Br)[C@@H](c2ccccc2)NC12C(=O)Nc1ccc(Br)cc12 (stereo not given in full) | 50.9% (inactive)
CC(C)(C)Nc1nc2cc(Cl)c(Cl)cc2nc1S(C)(=O)=O | -74.5% (active)
COc1ccc(-c2nc(S(=O)(=O)c3ccc(C)cc3)c(S(C)(=O)=O)o2)cc1 | -58.5% (active)
COc1cc(NC(=O)c2cc(-c3ccc(F)cc3F)ccc2O)cc(OC)c1OC | 55.3% (inactive)
O=C(c1ccccc1)n1ccc(-c2cc3cc(Br)ccc3oc2=O)n1 | 45.8% (inactive)
CC(C)Sc1nc(NC2CC2)c(C#N)c(-c2ccccc2)n1 | 100% (inactive)
COc1ccc(/C=C/C(=O)c2ccc(NC(=O)CN3C(=O)NC(C)(c4ccccc4)C3=O)cc2)cc1 (stereo not given) | 88.8% (inactive)
COC1CC(Cn2cc(COc3ccc4ccc(=O)oc4c3)nn2)C(OCc2ccccc2)C(OCc2ccccc2)C1OCc1ccccc1 (stereo not given) | 97.1% (inactive)
CN1C(=O)N(C)C2SC(N/N=C/c3cccs3)=NC21 (stereo not given) | 15.4% (inactive)

Reference: PubChem BioAssay (NCI)
